# Screening data as filed in PubChem BioAssay.
# PfHsp90 set2: reduces growth (ATP signal) of yeast expressing P. falciparum Hsp90; 310,000 compounds, 0.32% hits; S. cerevisiae expressing PfHsp90, BacTiter-Glo ATP, 48 h; yeast lacking PDR1 and PDR3 efflux regulators; AID 504621; inhibition, % at 9.4 µM;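 active = every replicate shows inhibition above about 80%, whatever the replicate mean, limit read from the data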;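 also: 0% = DMSO neutral controls and 100% = 20 µM radicicol positive controls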
# TIM10 inh: growth inhibitors of TIM10 yeast strain. S. cerevisiae TIM10 strain growth, BacTiter-Glo luminescence, 24 h. inhibition, % at 10 µM. 330,000 compounds, 1.4% hits. AID 463195;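 active = inhibition of 40% or more at the single tested concentration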;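 also: wild-type TIM10 isogenic control strain grown at permissive 25 °C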
# tim23-1 inh: tim23-1 yeast growth inhibition. 330,000 compounds, 1.3% hits. AID 463212. inhibition, % at 20 µM. S. cerevisiae tim23-1 growth, BacTiter-Glo luminescence, 24 h;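 active = growth inhibition of the mutant yeast at or above 50%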;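 also: temperature-sensitive mutant grown at 25 °C; plate controls were DMSO-treated mutant yeast for no effect and medium wells lacking yeast for full effect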
# tim10-1 inh: growth inhibitors of tim10-1 mutant yeast | S. cerevisiae tim10-1 ts strain growth, BacTiter-Glo, 24 h | inhibition, % at 20 µM | 330,000 compounds, 2.2% hits | AID 463190;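 active = inhibition of at least 40%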;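 also: mutant grown at 25 °C; 0% = DMSO wells with yeast and 100% = wells holding no yeast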
# Rce1 inh: yeast Ras-converting enzyme inhibition | AID 2563 | calls only | Q03530 | yeast membranes, quenched prenylated peptide cleavage fluorescence | 290,000 compounds, 0.27% hits;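 active = fall in fluorescence gain of 50% or more versus controls, with final raw signal at or below 3038400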;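 also: plate controls were neutral control wells for no effect and wells lacking membranes for full effect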
# Target sequence (Q03530 whole entry, looked up): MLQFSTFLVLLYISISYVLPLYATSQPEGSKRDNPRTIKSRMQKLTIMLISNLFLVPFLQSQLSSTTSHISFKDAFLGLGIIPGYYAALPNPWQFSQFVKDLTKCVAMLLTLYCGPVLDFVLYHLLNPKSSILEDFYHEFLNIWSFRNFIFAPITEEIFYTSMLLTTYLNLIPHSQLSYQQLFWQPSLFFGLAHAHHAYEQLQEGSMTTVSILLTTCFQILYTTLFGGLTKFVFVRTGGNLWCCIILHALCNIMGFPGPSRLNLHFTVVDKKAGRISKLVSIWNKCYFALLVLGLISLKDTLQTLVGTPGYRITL
# tim23-1 conf: tim23-1 yeast growth inhibition, confirmed | shares compounds with tim23-1 inh | S. cerevisiae tim23-1 growth, BacTiter-Glo luminescence, 24 h | inhibition, % at 20 µM | 4,400 compounds, 83% hits | AID 463218;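 active = inhibition above about 39% in either of two replicate wells at 20 µM, limit read from the data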;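 also: temperature-sensitive tim23-1 mutant grown at 25 °C; 0% = DMSO wells with yeast and 100% = medium wells without yeast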
# An asterisk follows results filed as active; i = inactive; / = no result given. The list is not random: actives were taken first. Their share in the collection is about 3.7%.
SMILES,PfHsp90 set2,TIM10 inh,tim23-1 inh,tim10-1 inh,Rce1 inh,tim23-1 conf
COc1ccc(C(=O)N/N=C/c2ccc(OC)c(COc3ccc(F)cc3F)c2)cc1,13,20,55*,9,i,40*
O=C(/C=C/c1ccccc1Cl)Nc1ccccc1,-2,33,65*,8,i,58*
COCCN(CCNC(=O)c1ccc(NC2=NC3CS(=O)(=O)CC3S2)cc1)Cc1ccco1 (stereo not given),9,4,13,7,i,/
CCc1c(C2(O)CCCCC2)[nH]c2ccc(C#N)cc12,13,21,24,16,i,/
COc1ccc(S(N)(=O)=O)cc1C(=O)NCC1(N2CCCCC2)CCCCC1,/,4,7,-1,i,/
Cn1nnnc1Sc1ncnc2scc(-c3cc4ccccc4o3)c12,-6,33,71*,26,/,39*
C=CCS/C(N)=N\N=C\c1cc(Br)cc([N+](=O)[O-])c1O,-32,17,55*,11,i,44*
COc1ccc(S(=O)(=O)N2CCOC23CCN(S(=O)(=O)c2ccc(Cl)cc2)CC3)cc1,/,33,52*,36,i,42*
CCn1c(=O)c(C(=O)NNS(=O)(=O)c2ccc(Br)cc2)c(O)c2ccccc21,-9,-7,42,-16,i,/
CCc1nnc(NC(=O)CSc2nc3c(cc2C#N)CCC3)s1,-42,-9,94*,6,i,5
O=C(N/N=C/c1cc(Br)cs1)c1c[nH]c2ccccc12,14,12,60*,14,i,71*
Cc1cccc(C2=NN(c3ccccc3)[C@H](CO)[C@H]2c2ccc(Cl)cc2)c1,-17,4,51*,20,/,38
COc1cc2oc(=O)cc(-c3ccc(-c4ccc(O)cc4)cc3)c2c(OC)c1OC,-24,1,56*,28,/,35
CC(=O)n1cc(N(C(=O)CCl)c2ccc(C)cc2)c2ccccc21,-7,22,69*,35,i,36
CC(C)(C)c1ccc(/C=C2\Oc3cc(O)ccc3C2=O)cc1,4,19,21,16,i,/
CC(C)CCN(C(=S)Nc1cccc(C(F)(F)F)c1)C(C)c1ccccn1 (stereo not given),-3,37,54*,33,i,54*
CSC(SC)=C(C#N)C(=O)c1ccccc1,3,10,80*,37,i,85*
C=C(C)C(O)Cc1c(OC)ccc(C(=O)/C=C/c2ccc(O)cc2)c1O (stereo not given),14,30,54*,24,/,42*
COc1cc(/C=C(\C#N)C(=O)NC2CCCCC2C)ccc1OS(=O)(=O)c1ccc(C)cc1 (stereo not given),-20,34,36,36,i,/
CCOC(=O)/C(C#N)=C/c1cc2cc(C)c(C)cc2nc1Cl,4,30,62*,-3,i,70*
O=C(c1ccc(COc2ccc(Cl)cc2)cc1)N1CCCCC1,-6,0,9,34,i,/
COc1ccc(C(=O)O/N=C(/C)c2cccs2)cc1,73,6,48,23,i,/
O=C(CC1C(=O)NCCN1Cc1cccc(Oc2ccccc2)c1)NCCc1ccccn1 (stereo not given),-3,39,18,37,i,/
CC(C)(C)C(=O)C(Cl)C(=O)Nc1ccccc1 (stereo not given),107*,-58,70*,36,i,-11
NC(N)=N/N=C/c1ccc(OCc2ccccc2)c(OCc2ccccc2)c1,-21,5,60*,-5,/,49*
SMILES,PfHsp90 set2,TIM10 inh,tim23-1 inh,tim10-1 inh,Rce1 inh,tim23-1 conf
O=C(NC(=S)Nc1ccccc1N1CCOCC1)c1ccco1,-16,33,55*,39,i,38
O=C(NCCc1cnc[nH]1)c1ccc(-c2ccccc2)cc1,-2,-11,1,14,i,/
CN1CCCN(C(=O)CNC(=O)c2ccc(Cl)cc2Cl)CC1,-6,-9,-6,-11,/,/
COC(=O)CN1C(=O)[C@H]2[C@@H](C3CC3)N3C(=O)CN(Cc4ccccn4)C(=O)[C@@]3(Cc3ccccc3)[C@H]2C1=O,/,3,-4,-9,i,/
COc1ccc(-c2csc(NS(=O)(=O)c3ccc([N+](=O)[O-])cc3)n2)cc1,-11,3,84*,17,i,9
CC1=C(SCc2ccccc2)C(=O)c2ccccc2C1=O,0,/,/,/,/,/
CCCCC(=O)NS(=O)(=O)c1ccc(NS(C)(=O)=O)cc1,13,-1,4,-1,i,/
CCOc1ccccc1N1CCN(C(=S)NC(=O)C23CC4CC(CC(C4)C2)C3)CC1,-1,35,51*,34,i,31
CCNC(=O)c1c(O)c2ccccc2[nH]c1=O,26,27,54*,13,i,41*
Cc1nn(C)cc1CNC(=O)/C=C/c1cnn(C)c1,33,/,/,/,i,/
COc1ccc(-c2cc(-c3ccccc3O)[nH]n2)cc1,25,25,69*,22,i,62*
O=S(=O)(CCN1CCN(c2ccccc2O)CC1)c1cc(Cl)ccc1Cl,-1,26,50*,39,/,23
COc1ccc(Cn2c(C)nc([N+](=O)[O-])c2SCC(=O)O)cc1[N+](=O)[O-],-10,-10,55*,3,i,4
OC(c1ccccc1)(C1CCCCC1)C(CN1CCOCC1)c1ccccc1 (stereo not given),2,27,50*,18,i,31
Nc1ccc2nc(SCc3ccccc3F)sc2c1,-33,6,63*,-12,i,43*
CCCc1[nH]n(-c2nc3ccccc3s2)c(=O)c1C=NCCCOC,3,20,6,7,i,/
Cc1ccc(C(=O)O/N=C(\N)c2ccccn2)c(Cl)c1,30,33,51*,36,i,54*
Cn1c(=O)c2c(n3cnnc13)-c1ccccc1CC21CCCC1,22,-37,29,20,i,/
Nn1c(=O)[nH]c2ccccc2c1=O,-8,-1,12,0,i,/
Cc1ccc(C)c(CN2CCC(n3nccc3NC(=O)CCCc3ccccc3)CC2)c1,30,12,-2,13,i,/
CS/C(N)=N/N=C/c1c(O)ccc2ccccc12,18,36,58*,10,i,70*
CN(C(=O)c1ccco1)c1nnc(C23CC4CC(CC(C4)C2)C3)s1,-4,12,55*,20,i,59*
CCOc1ccc(-c2nc(N)ncc2-c2ccc(OC)cc2)c(O)c1,-36,7,23,-9,i,/
COc1cccc(Nc2nc(-c3sc(C)nc3C)cs2)c1,-81,30,55*,15,i,46*
O=S(=O)(N/N=C/c1ccc(N2CCOCC2)cc1)c1ccc(Br)cc1,-39,14,17,-11,i,/
Cc1nn(-c2ccc(Cl)cc2Cl)c(=O)c2ccccc12,-3,-3,8,20,/,/
Cc1cc(C)n2nc(C(=O)Nc3ccn(Cc4ccccc4C)n3)cc2n1,6,6,16,6,i,/
O=C(Nc1nc2c(F)cccc2s1)c1ccco1,17,22,55*,32,i,54*
CN1C(=O)/C(=C\c2ccco2)N=C1c1ccc(Cl)cc1Cl,0,30,71*,20,i,44*
